PubChem BioAssay AID1362 (SRMLSC, 2008)
Screen size: about 190,000 compounds; about 4,000 (2.1%) were called active. Rule as the data show it: active = inhibition above about 58%; inactive = the rest, inconclusive results apart; tested in S. cerevisiae. Only a selection was taken, and actives are over-represented in it overall.

Assay: growth inhibition of WT strain, primary screen, mitochondrial fusion inhibitor project, WT and mutant strains, chemical genetic (AID 1362)
Conditions: mitochondrial fusion phenotypic screen, at 10 µM
[1] = WT strain, growth inhibition, stronger effect = higher value

| SMILES | inhibition [1] | inhibition (mutant strain inhibition) [%] |
| --- | --- | --- |
| Cc1ccc(C)c(NC(=S)NNC(=S)Nc2ccc(C(C)C)cc2)c1 | 71.3% (active) | 24.5 |
| O=C(NNC(=O)C1CCN(c2ncccn2)CC1)c1ccccc1 | -10.9% (inactive) | -13.4 |
| O=S1(=O)CC/C(=N\Nc2ccc(F)cc2)c2ccsc21 | 26.2% (inactive) | 34.7 |
| CC(C)(C)c1csc(NC2=NS(=O)(=O)c3ccccc32)n1 | -0.65% (inactive) | -32.5 |
| COc1ccccc1CSc1ncc(-c2ccc([N+](=O)[O-])cc2)[nH]1 | 63.4% (active) | 30.7 |
| Cn1nnnc1-c1cc(Cl)cc(Cl)c1 | 0.51% (inactive) | 21.3 |
| CC1=CC=CC2=N/C(=N\S(=O)(=O)c3ccc(F)cc3F)c3ccccc3CN12 | 7.93% (inactive) | -4.27 |
| CCC(C)(C)NC(=O)CN(C(=O)C(=O)Nc1ccc2c(c1)OCCO2)C(C)(C)CC | -7.46% (inactive) | 6.56 |
| COc1ccccc1N1N=C(c2cccs2)CC1c1ccccc1 (centres undefined) | 52.7% (inactive) | 33.7 |
| O=C(c1ccc(CSc2ccccc2)cc1)N1CCCCCC1 | 38.9% (inactive) | 19.1 |
| Cc1nc(SCC(=O)Nc2cc(C)on2)c2c3c(sc2n1)CCCC3 | 21.1% (inactive) | 31.1 |
| O=C(c1ccc2c(c1)OCO2)N1CCN(C(=O)c2ccco2)CC1 | -13.2% (inactive) | -33.3 |
| Cc1ccc(NC(=S)N(CCCN2CCC(C)CC2)Cc2ccco2)cc1 | 2.89% (inactive) | 13.6 |
| OCC1(CCOc2ccccc2)CCN(Cc2cn[nH]c2-c2ccccc2)CC1 | 15.8% (inactive) | -2.31 |
| COC(=O)c1c(C)[nH]c(C)c1-c1ccc([N+](=O)[O-])cc1 | 53% (inactive) | 55.8 |
| O=S(=O)(NCc1ccccc1)c1ccc(S(=O)(=O)N2CCCC2)cc1 | 5.86% (inactive) | -0.28 |
| Cc1ccc(Nc2ccccc2N)cc1 | 48.4% (inactive) | 33.4 |
| OC(COc1ccccc1)Cn1cc(Br)cn1 (centres undefined) | 5.35% (inactive) | -3.45 |
| CC(C)(C)c1ccc(Oc2ccc(N)cc2)cc1 | 54.8% (inactive) | 38 |
| CCOc1cc(NC(=O)CCl)c(OCC)cc1NC(C)=O | -12.2% (inactive) | 11.6 |
| Cc1ccc(C2CCN(C(=S)Nc3cccc(Cl)c3)C2)cc1 (centres undefined) | 74.3% (active) | 55 |
| CSC(=S)N/N=C/c1c[nH]c2ccccc12 | 65.8% (active) | 13.3 |
| Cc1ccc(Nc2ccc(C(N)=O)cc2[N+](=O)[O-])cc1 | 2.16% (inactive) | -8.75 |
| C=CCn1c(=N)n(CC(O)COc2ccc(OC)cc2)c2ccccc21 (centres undefined) | 10.5% (inactive) | -4.41 |
| CCOc1cccc(OCCCOc2cccc3cccnc23)c1 | 60.8% (active) | 26 |
| COc1cccc(-c2nc(S(=O)(=O)c3ccccc3)c(N3CCOCC3)o2)c1 | -12% (inactive) | -5.11 |
| CC(c1ccco1)N(C(=O)COc1ccccc1[N+](=O)[O-])c1ccccn1 (centres undefined) | 70.6% (active) | 2.58 |
